Data: PubChem BioAssay
A number with no mark means an inactive call. For some of these results: Measured potencies and affinities stand elsewhere. The source made the active and inactive calls. Unless noted, no rule for the calls is given here.

Assays:
[1] = antimalarial activity against Dd2 strain (AID 2302;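 active = growth inhibition above 50% at the single 2 µM test dose, taken to imply half-maximal potency below 2 µM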;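 also: 0% = DMSO untreated growth and 100% = chloroquine plus artemisinin killed control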); conditions: P. falciparum Dd2 in RBCs, LDH growth readout, 72 h; at 2 µM; stronger effect = higher value
[2] = human hepatoma cell viability loss – ATP luminescence, cytotoxicity control for P. falciparum antimalarial project, primary screen (AID 2303;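 active = inhibition above 50%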;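 also: 0% = DMSO wells and 100% = digitonin-killed cells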); conditions: HepG2 viability, 24-48 h, at 10 µM, stronger effect = higher value
[3] = molecular target: L-lactate dehydrogenase (Plasmodium falciparum (isolate CDC / Honduras)) (UniProt Q27743); assay: PfLDH activity inhibition – cell lysate, 3D7 strain, counter-screen for P. falciparum growth inhibition project (AID 2304);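 also: 0% = vehicle and 100% = reference inhibitor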; conditions: P. falciparum 3D7 crude extract, LDH APAD/NBT absorbance; at 2 µM; stronger effect = higher value
Sequence of L-lactate dehydrogenase (Plasmodium falciparum (isolate CDC / Honduras)) (Q27743 whole entry, looked up): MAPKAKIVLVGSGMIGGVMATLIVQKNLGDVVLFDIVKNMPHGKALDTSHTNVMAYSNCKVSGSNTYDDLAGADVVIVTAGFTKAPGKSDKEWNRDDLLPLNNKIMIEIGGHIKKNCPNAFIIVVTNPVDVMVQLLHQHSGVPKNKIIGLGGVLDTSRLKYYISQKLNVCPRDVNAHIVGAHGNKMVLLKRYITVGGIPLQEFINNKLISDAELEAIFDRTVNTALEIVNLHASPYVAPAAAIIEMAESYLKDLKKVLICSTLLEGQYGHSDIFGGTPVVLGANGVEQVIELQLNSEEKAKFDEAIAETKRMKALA

[4] = inhibition of 3D7 malaria parasite growth – strain 3D7 (AID 2306);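 also: 0% = DMSO wells and 100% = chloroquine plus artemisinin control wells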; conditions: P. falciparum 3D7 erythrocytic growth, LDH absorbance, 72 h; at 2 µM; stronger effect = higher value
[5] = molecular target: Calcium-dependent protein kinase 1 (Plasmodium falciparum (isolate 3D7)) (UniProt P62344); assay: PfCDPK1 kinase inhibitors, biochemical, TCAMS library (AID 1159585; cut-off not given, nearly all actives have IC50 up to about 0.98 µM;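 also: inhibitors leave more ATP so luminescence rises with inhibition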); conditions: recombinant PfCDPK1, Kinase-Glo ATP depletion luminescence
Sequence of Calcium-dependent protein kinase 1 (Plasmodium falciparum (isolate 3D7)) (P62344 whole entry, looked up): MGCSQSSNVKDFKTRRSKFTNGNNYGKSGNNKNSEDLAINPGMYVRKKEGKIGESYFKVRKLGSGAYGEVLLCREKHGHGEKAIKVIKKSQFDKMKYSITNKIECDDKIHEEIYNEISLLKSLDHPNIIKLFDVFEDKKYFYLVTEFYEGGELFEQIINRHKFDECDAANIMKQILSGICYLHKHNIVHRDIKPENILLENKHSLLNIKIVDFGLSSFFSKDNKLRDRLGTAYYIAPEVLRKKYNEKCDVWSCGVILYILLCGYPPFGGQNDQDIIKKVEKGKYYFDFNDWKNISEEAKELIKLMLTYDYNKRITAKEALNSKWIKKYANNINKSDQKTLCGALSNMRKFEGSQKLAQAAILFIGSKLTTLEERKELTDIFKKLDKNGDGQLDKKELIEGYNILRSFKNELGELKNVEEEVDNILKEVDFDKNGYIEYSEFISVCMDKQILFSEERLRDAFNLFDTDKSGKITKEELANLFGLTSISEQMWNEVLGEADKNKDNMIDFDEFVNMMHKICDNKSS

[6] = molecular target: Plasmodium falciparum protein kinase 6 (PK6, PF3D7_1337100) (UniProt Q8IDW1); assay: PfPK6 kinase inhibitors, biochemical, TCAMS library (AID 1159586); conditions: recombinant PfPK6, Kinase-Glo ATP depletion luminescence
Sequence of Plasmodium falciparum protein kinase 6 (PK6, PF3D7_1337100) (Q8IDW1 1-305): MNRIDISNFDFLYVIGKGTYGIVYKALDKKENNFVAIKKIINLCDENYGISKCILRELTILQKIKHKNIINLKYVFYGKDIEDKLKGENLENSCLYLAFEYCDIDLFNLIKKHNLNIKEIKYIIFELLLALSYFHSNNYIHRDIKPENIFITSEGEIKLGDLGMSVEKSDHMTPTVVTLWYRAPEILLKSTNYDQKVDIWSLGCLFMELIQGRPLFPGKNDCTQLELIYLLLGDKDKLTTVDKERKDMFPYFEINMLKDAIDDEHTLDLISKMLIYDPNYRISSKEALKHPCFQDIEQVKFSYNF

[7] = molecular target: Protein kinase 7 (PK7), Plasmodium falciparum 3D7 (PF3D7_0213400) (UniProt Q7YTF7); assay: inhibition of Plasmodium PK7 catalytic activity – biochemical, TCAMS antimalarial set, Kinase-Glo luminescence (AID 1159587); conditions: recombinant PfPK7, Kinase-Glo ATP depletion luminescence
Sequence of Protein kinase 7 (PK7), Plasmodium falciparum 3D7 (PF3D7_0213400) (Q7YTF7 1-343): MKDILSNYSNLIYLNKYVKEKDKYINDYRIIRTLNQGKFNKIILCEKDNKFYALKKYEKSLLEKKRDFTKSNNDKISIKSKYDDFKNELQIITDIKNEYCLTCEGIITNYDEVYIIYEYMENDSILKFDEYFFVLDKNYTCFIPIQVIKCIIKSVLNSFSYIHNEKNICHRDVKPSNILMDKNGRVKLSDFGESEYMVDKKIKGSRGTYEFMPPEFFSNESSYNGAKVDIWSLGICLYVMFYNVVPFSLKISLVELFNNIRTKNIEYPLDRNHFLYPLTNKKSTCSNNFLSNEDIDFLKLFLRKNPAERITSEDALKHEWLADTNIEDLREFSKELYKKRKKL

[8] = molecular target: Calcium-dependent protein kinase 4 (Plasmodium falciparum (isolate 3D7)) (UniProt Q8IBS5); assay: PfCDPK4 kinase inhibitors, biochemical, TCAMS library (AID 1159588; cut-off not given, nearly all actives have IC50 up to about 0.91 µM); conditions: recombinant PfCDPK4, Kinase-Glo ATP depletion luminescence
Sequence of Calcium-dependent protein kinase 4 (Plasmodium falciparum (isolate 3D7)) (Q8IBS5 whole entry, looked up): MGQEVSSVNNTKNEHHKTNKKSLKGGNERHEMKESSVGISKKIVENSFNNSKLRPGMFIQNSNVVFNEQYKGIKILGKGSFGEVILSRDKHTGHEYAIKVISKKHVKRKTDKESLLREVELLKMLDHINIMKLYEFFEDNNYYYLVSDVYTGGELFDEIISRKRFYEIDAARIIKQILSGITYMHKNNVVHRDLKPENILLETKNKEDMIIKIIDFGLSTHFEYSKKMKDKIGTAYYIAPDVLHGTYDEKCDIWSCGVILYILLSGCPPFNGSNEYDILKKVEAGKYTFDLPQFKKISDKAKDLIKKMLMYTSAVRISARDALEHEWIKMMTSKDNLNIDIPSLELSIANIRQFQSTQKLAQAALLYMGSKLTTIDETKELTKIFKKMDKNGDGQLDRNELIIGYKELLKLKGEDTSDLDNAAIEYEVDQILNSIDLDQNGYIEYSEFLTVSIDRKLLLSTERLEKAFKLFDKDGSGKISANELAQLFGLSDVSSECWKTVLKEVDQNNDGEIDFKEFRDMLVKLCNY

SMILES | growth inhibition [1] | inhibition [2] | inhibition [3] [%] | growth inhibition [4] | outcome [5] | outcome [6] | outcome [7] | outcome [8]
Cc1ccccc1C1CCN(C2CCC(NC(=O)c3cncc(-c4ccccc4)c3)CC2)CC1 (stereo not given) | 92% (active) | 27% | -1 | 101% (active) | inactive | inactive | inactive | inactive
O=C(Nc1ccc2oc(-c3ccc(Cl)cc3Cl)nc2c1)c1ccc([N+](=O)[O-])o1 | 78% (active) | 39% | 3 | 95% (active) | inactive | inactive | inactive | inactive
O=C(Nc1cccc(-c2nc3ccccc3[nH]2)c1)c1ccc(-c2cccc([N+](=O)[O-])c2)o1 | 28% | 22% | -1 | 93% (active) | inactive | inactive | inactive | inactive
COc1cccc(CNC(=O)c2ccnc(-c3cccc(CN(C)C4CCN(C)CC4)c3)c2)c1 | 46% | 19% | -1 | 100% (active) | inactive | inactive | inactive | inactive
O=C(Nc1ccc2c(c1)CCC2)c1nc(N2CCN(c3ccncc3)CC2)ccc1Cl | 97% (active) | 55% (active) | -1 | 101% (active) | inactive | inactive | inactive | inactive
Cc1ccc(Cc2c(C)nc3nc(N)nc(N)c3c2C)cc1 | 1% | 60% (active) | 5 | 93% (active) | inactive | inactive | inactive | inactive
COc1ccc(CCNCCCCCNCCc2ccc(Cl)cc2)cc1OC | -2% | 32% | -11 | 101% (active) | inactive | inactive | inactive | inactive
O=C(/C=C/c1ccc(Cl)c(Cl)c1)NCCCCCN1CCC(NC(=O)c2ccc(F)cc2F)CC1 | 11% | 17% | -3 | 96% (active) | inactive | inactive | inactive | inactive
Cc1ccc2[nH]c(C3CCCNC3)c(-c3ccncc3)c2c1 (stereo not given) | 22% | 10% | 0 | 101% (active) | inactive | inactive | inactive | inactive
CCCCOC(=O)C1=C(C)NC2=C(C(=O)CCC2)C1c1ccc(OC)c(Br)c1 (stereo not given) | 87% (active) | 5% | -4 | 93% (active) | inactive | inactive | inactive | inactive
O=C(Nc1ccnc(N2CCCN(Cc3cccc(O)c3)CC2)c1)c1ccc(F)cc1 | 3% | 12% | 4 | 90% (active) | inactive | inactive | inactive | inactive
O=C(Nc1ccc(-c2cccc(-c3nc4ccccc4[nH]3)c2)cc1)Nc1ccc(Cl)c(Cl)c1 | 80% (active) | 61% (active) | -2 | 101% (active) | inactive | inactive | inactive | inactive
CN1CCN(CC(=O)Nc2ccc(-c3cccc(-c4nc5ccc(C(F)(F)F)cc5[nH]4)c3)cc2)CC1 | 93% (active) | 45% | -5 | 101% (active) | inactive | inactive | inactive | inactive
CC(=O)c1cccc(Nc2nc3c(C#N)c(OCc4cc(Cl)cc(Cl)c4)ccc3[nH]2)c1 | 45% | 29% | 0 | 86% (active) | inactive | inactive | inactive | inactive
NC(N)=Nc1ccc(OCCCCCOc2ccc(N=C(N)N)c(Cl)c2)cc1Cl | 92% (active) | 18% | 6 | 92% (active) | inactive | inactive | inactive | inactive
CCOc1cc(C(=O)N[C@@H](Cc2ccccc2)[C@H](O)CNCc2cccc(OC)c2)cc(N2CCCCS2(=O)=O)c1 | 94% (active) | 3% | 3 | 97% (active) | inactive | inactive | inactive | inactive
CN(C)CCOc1cc(NC(=O)Nc2ccc(Oc3ccccc3)cc2)ccc1I | 4% | 13% | 4 | 89% (active) | inactive | inactive | inactive | inactive
CC1CC(NCCCNc2cc(=O)c3ccccc3[nH]2)c2cc(Cl)c(Cl)c(Cl)c21 (stereo not given) | 69% (active) | 0% | 3 | 100% (active) | inactive | inactive | inactive | inactive
Cc1ccc(C2CCN(CCCCNC(=O)c3ccc(-c4ccc(C(F)(F)F)cc4)cc3)CC2)c(O)c1 | 49% | 92% (active) | -2 | 100% (active) | inactive | inactive | inactive | inactive
Nc1c2nc(-c3c(F)cccc3Cl)[nH]c(=O)c2nc(=O)n1-c1ccccc1 | 0% | 52% (active) | 2 | 95% (active) | inactive | inactive | inactive | inactive
